High-throughput results deposited in PubChem BioAssay by National Center for Advancing Translational Sciences (NCATS).
Shown are actives, neighbours in structure and some others; about 7.5% of the full set was active somewhere.
SMN2 splice up = SMN2 splice variant enhancement. HEK293 SMN2-luciferase splicing reporter, luminescence, 30-36 h. Potency, µM (titrated, usually from 46.1 µM), usual class: activators. 210,000 compounds, 2.8% hits. AID 1458; further: nearly all actives have a fitted effect of over 55% in size
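HEK293 cells carry an SMN2 […]–luciferase reporter in which exon 7 inclusion puts luciferase in frame. Cells were plated 10-12 h before compound addition, then incubated 30-36 h at 37C. ONE-Glo luminescence was read; sodium butyrate at 4.5 mM final served as control.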
ELG1 genotoxic = inducers of genotoxicity in HEK293T ELG1-luciferase cells | HEK293T ELG1-luciferase reporter, luminescence, 16 h | Potency, µM (titrated, usually from 46 µM), most hits filed as activators | 330,000 compounds, 1.3% hits | AID 504466; further: nearly all actives have a fitted effect of over 60% in size
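Genotoxicity was scored as increased ELG1-luciferase reporter signal, measured by ONE-Glo luminescence (30 min, room temperature). Compound or vehicle exposure of the HEK293T reporter cells lasted 16 hr at 37°C.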
Rab9 promoter act = Rab9 promoter activation | Huh7 Rab9 promoter-luciferase reporter, luminescence, 24 h | Potency, µM (series often up to 9.22 µM), usual class: activators | 320,000 compounds, 2.8% hits | AID 485297; further: nearly all actives have a fitted effect of over 60% in size
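Steps: seed 1500 Huh7 Rab9-luc cells per well, rest 2 h at 37 °C; add compound in DMSO; incubate 24 h; add luciferase reagent, 10 min ambient; read luminescence.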
FLuc counter = inhibits or activates purified firefly luciferase, miR-21 counter-screen. Potency, µM (top dose mostly 57.5 µM), hits mostly inhibitors. 360,000 compounds, 6.9% hits. AID 588342. purified FLuc, Km substrates, luminescence inhibition. P08659; further: nearly all actives have a fitted effect of over 55% in size
Target sequence (P08659 whole entry, looked up): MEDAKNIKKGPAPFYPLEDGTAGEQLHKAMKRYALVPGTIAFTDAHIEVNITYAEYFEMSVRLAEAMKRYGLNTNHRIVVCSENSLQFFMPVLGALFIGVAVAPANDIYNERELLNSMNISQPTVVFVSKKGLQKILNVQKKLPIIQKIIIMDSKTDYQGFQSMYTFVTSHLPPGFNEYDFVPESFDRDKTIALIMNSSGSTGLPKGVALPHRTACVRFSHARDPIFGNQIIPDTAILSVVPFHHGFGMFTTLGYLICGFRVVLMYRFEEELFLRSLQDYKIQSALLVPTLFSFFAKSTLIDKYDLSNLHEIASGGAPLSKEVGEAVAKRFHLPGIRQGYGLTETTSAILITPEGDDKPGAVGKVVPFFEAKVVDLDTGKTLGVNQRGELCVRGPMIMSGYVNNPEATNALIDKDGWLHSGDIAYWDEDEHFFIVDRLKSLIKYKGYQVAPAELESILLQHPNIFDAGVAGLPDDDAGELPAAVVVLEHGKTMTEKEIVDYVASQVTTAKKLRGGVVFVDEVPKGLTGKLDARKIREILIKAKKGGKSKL
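Biochemical qHTS of compounds, final roughly 60 µM downward over six points, against 10 nM purified firefly luciferase using Km concentrations of substrates (10 uM D-luciferin, 10 uM ATP) in Tris acetate pH 7.5 buffer; luminescence output.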
KinaseGlo FLuc = counter-screen: inhibitors of Kinase-Glo firefly luciferase. Q27757. Kinase-Glo luciferase, ATP luminescence, 8 min. Potency, µM (top dose mostly 38.3 µM), usual class: inhibitors. 200,000 compounds, 0.28% hits. AID 1379; further: nearly all actives have a fitted effect of over 60% in size
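Inhibition of Kinase-Glo luciferase light generation was assessed at 10 uM ATP in pH 7.2 imidazole buffer, with luminescence measured after eight minutes at ambient temperature.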
NPC1 prom act = activators of NPC1 promoter. Huh7 NPC1 promoter luciferase reporter, 24 h. Potency, µM (doses to about 9.22 µM), most hits filed as activators. 320,000 compounds, 2.4% hits. AID 485313; further: nearly all actives have a fitted effect of over 60% in size
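Huh7 cells stably carrying NPC1 promoter–luciferase, plated in Opti-MEM with 10% FBS for 2 h, were exposed to compound in DMSO for 24 h at 37 °C; luciferase reagent was added for 10 min and luminescence read.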
Hits are given with their value; – = inactive; ? = inconclusive; · = not tested or not shown; [ ] = remark or other dose. The call rests on the fitted dose curve; in most records, active means well fitted curve in the direction sought with a large enough effect; inconclusive means small, poorly fitted or top-dose-only effect, or another doubt; inactive means no such curve, though single readings can be large; an effect the other way counts as inactive or inconclusive.

SMILES	SMN2 splice up	ELG1 genotoxic	Rab9 promoter act	FLuc counter	KinaseGlo FLuc	NPC1 prom act
CCNC(=O)CC1C(=O)N(c2ccc(C)cc2)C(=O)N1Cc1ccc(C)cc1 (stereo not given)	–	·	·	–	·	·
Cc1ccccc1CCNC(=O)c1ccc2c(c1)nc1n2CCOC1	·	·	·	6µM	·	·
CN(CC(=O)Nc1ccc(F)cc1)C(=O)Cn1cnc2ccc([N+](=O)[O-])cc2c1=O	·	–	·	·	·	·
COc1ccc(CCNC(=O)c2ccc3c(c2)nc2n3CCC(C)C2)cc1OC (stereo not given)	·	·	·	–	·	·
Nc1cc(N)nc(SCCOc2ccccc2F)n1	13µM	?	?	?	–	–
O=C(O)CCC(=O)c1ccc2c(c1)OCCO2	–	–	–	–	–	–
Cc1nc(-c2cccc(NC(=O)c3cccc(S(=O)(=O)N4CCCC4)c3)c2)cs1	·	–	–	?	·	–
CC1CCc2c(sc3ncn(CC(=O)N=Nc4c(O)[nH]c5ccccc45)c(=O)c23)C1 (stereo not given)	·	–	–	–	·	–
CCc1sc(C(=O)Nc2ncccc2O)cc1C	·	?	2.24µM	6.01µM	·	1.58µM
c1ccc(-c2cc3c(N4CCOCC4)ncnc3s2)cc1	–	–	–	–	–	–
COC(=O)C1OC(=O)C2OC23[C@]2(C)C(OC(C)=O)CC4C(C)(C)C(=O)CC[C@]4(C)C2CC[C@@]13C (stereo not given in full)	–	·	·	·	–	·
S=c1[nH]c(-c2ccccc2)cn1/N=C/c1cccs1	·	–	?	–	·	1.4µM
COc1cccc(/C=C/C(=O)c2c(O)cc(C)oc2=O)c1O	–	?	–	?	–	–
O=C(O)CC(NC(=O)c1sc2ccccc2c1Cl)c1ccc(OC2CCCC2)cc1 (stereo not given)	–	–	–	15µM	–	–
O=C(Nc1nncs1)c1cc2c(s1)CCC2	?	?	2.82µM	6.75µM	–	?
NC(=O)c1ccccc1N/C=C/C(=O)c1ccco1	11µM	5.2µM	3.2µM	9.5µM	–	?
O=C(Nc1ccc2c(c1)CCC2)c1ccccc1F	4.5µM	?	0.71µM	3µM	–	0.89µM
COc1ccc2nc(SCc3cccc(C)c3)nc(C)c2c1	20µM	?	3.98µM	10.7µM	–	?
Clc1ccc2[nH]cc(-c3nnnn3-c3ccccc3)c2c1	–	–	–	24µM	–	–
Cc1ccc(S(=O)(=O)NCC(=O)NCCc2c[nH]c3ccccc23)cc1C	·	–	–	–	·	–
COc1cc(C)ccc1OCc1cc(C(=O)NCCN2CCOCC2)no1	·	?	4µM	11µM	·	2.2µM
C=CCN(Cc1ccc(Cl)s1)C(=O)c1cc(S(=O)(=O)N2CCOCC2)ccc1F	·	–	–	–	·	–
COC(=O)c1ccc(NC(=O)c2cc(-c3ccncc3)nc3ccccc23)cc1	·	–	–	–	·	–
Cc1ccc(C(=O)Nc2ncc(C)s2)o1	13µM	?	4µM	11µM	?	3.2µM
O=C1c2cccnc2C(=O)N1c1cccc(-c2nc3ccccc3o2)c1	–	–	–	3.8µM	–	–
SMILES	SMN2 splice up	ELG1 genotoxic	Rab9 promoter act	FLuc counter	KinaseGlo FLuc	NPC1 prom act
COc1ccc(S(=O)(=O)Nc2cccc(-c3ccc(N4CCCCC4)nn3)c2)cc1F	·	·	·	2.7µM	·	·
COc1ccc(C2=CC(c3sccc3C)n3nnnc3N2)cc1 (stereo not given)	–	?	2.8µM	–	–	2.8µM
COc1ccc(/C=C/C(=O)Nc2ccc(Cl)c(Cl)c2)cc1	–	·	·	4.78µM	·	·
Cc1nn(-c2ccccc2)c2c1C(c1ccccc1)C(C#N)=C(N)O2 (stereo not given)	–	–	–	–	–	–
CCCNC(=O)Cn1cnc([N+](=O)[O-])n1	–	–	–	–	–	–
COc1ccccc1/C=C1\Oc2cc(OC(=O)N3CCOCC3)ccc2C1=O	·	–	–	11µM	·	–
COc1ccc(OCC(=O)Nc2cccc(NC(=O)c3ccco3)c2)cc1	·	–	–	12µM	–	–
